The source of these data is paper PMC7862700, “An all-to-all approach to the identification of sequence-specific readers for epigenetic DNA modifications on cytosine”.

Common to all, as to assay: DAPPL (digital affinity profiling via proximity ligation, sequencing); 10 mM Tris-HCl pH 7.5, 50 mM NaCl, 1 mM DTT, 4% glycerol, room temperature, 30 min; GST-TFs on glutathione beads, 16-mer random dsDNA library, 0.1% formaldehyde crosslink after washing; high values mean tight binding
The target of one test is T1, FEV (Homo sapiens, UniProt Q99581 1-238).
T1 sequence: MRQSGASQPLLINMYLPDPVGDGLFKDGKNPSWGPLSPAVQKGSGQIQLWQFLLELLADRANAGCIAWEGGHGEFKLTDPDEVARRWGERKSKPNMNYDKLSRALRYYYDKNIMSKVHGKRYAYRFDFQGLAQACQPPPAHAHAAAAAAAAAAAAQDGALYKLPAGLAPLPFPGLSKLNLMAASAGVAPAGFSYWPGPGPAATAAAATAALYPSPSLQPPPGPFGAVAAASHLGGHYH
The settings on record: protein: recombinant; tags: N-terminal GST; dsDNA, one strand shown. The method, boiled down: (§1)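 Binding signal is given per hexamer as its read frequency for a factor divided by its frequency in the tag-only sample. GST-fused human transcription factors were expressed in yeast, captured on glutathione beads, barcoded with DNA and pooled with that sample, then incubated with 200 nmole of a 16-mer random double-stranded DNA library in Tris/NaCl/DTT/glycerol buffer for 30 min at room temperature. The pools were then washed, crosslinked, proximity-ligated, amplified by PCR and sequenced on an Illumina NextSeq500.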

The next test concerns the target ETV5 (Homo sapiens, UniProt P41161 1-510). As to conditions: protein: recombinant; tags: N-terminal GST; dsDNA, one strand shown. The essentials: as §1
The target in a further test is HSF1 (Homo sapiens, UniProt Q00613 1-529). As to conditions: protein: recombinant; tags: N-terminal GST; chain copies: 3; dsDNA, one strand shown. The method, boiled down:
as §1

Another test addresses T2, SPIC (Homo sapiens, UniProt Q8N5J4 1-248).
T2 sequence: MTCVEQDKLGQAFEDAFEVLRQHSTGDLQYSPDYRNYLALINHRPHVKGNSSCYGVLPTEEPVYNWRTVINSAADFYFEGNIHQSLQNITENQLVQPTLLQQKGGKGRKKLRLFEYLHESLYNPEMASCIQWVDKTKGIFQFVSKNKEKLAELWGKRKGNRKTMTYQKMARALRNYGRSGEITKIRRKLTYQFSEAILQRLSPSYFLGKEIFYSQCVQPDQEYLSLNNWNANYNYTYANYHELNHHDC
As to conditions: protein: recombinant; tags: N-terminal GST; dsDNA, one strand shown. The essentials: as §1

A further test concerns the target ELF4 (Homo sapiens, UniProt Q99607 1-663). The settings on record: protein: recombinant; tags: N-terminal GST; dsDNA, one strand shown. The essentials: as §1
Another test has as its target T3, ELK4 (Homo sapiens, UniProt P28324-2 1-405).
T3 sequence: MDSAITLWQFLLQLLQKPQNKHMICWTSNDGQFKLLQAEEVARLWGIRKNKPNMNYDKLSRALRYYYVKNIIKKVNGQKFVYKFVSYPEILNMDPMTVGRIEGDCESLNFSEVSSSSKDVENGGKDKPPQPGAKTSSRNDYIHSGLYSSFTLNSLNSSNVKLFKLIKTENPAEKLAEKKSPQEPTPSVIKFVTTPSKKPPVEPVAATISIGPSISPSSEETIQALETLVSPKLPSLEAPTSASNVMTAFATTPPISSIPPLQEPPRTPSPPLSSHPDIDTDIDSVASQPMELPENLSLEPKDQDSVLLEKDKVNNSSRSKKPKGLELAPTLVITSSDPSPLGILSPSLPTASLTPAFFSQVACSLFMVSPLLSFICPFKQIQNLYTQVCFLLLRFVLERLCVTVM
As to conditions: protein: recombinant; tags: N-terminal GST; dsDNA, one strand shown. The essentials:
as §1

The next test has as its target T4, ETV2 (Homo sapiens, UniProt O00321 1-342).
T4 sequence: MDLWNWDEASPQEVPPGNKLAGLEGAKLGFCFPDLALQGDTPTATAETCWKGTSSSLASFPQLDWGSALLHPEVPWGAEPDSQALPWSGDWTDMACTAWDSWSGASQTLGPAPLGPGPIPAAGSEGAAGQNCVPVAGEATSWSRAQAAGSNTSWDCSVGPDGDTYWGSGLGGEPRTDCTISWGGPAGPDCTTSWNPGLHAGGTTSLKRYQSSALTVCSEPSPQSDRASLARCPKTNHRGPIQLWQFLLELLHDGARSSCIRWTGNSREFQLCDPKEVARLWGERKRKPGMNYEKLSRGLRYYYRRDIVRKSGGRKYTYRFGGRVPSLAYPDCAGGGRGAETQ
As to conditions: protein: recombinant; tags: N-terminal GST; dsDNA, one strand shown. The essentials:
as §1

Another test has as its target T5, ELF3 (Homo sapiens, UniProt P78545 1-371).
T5 sequence: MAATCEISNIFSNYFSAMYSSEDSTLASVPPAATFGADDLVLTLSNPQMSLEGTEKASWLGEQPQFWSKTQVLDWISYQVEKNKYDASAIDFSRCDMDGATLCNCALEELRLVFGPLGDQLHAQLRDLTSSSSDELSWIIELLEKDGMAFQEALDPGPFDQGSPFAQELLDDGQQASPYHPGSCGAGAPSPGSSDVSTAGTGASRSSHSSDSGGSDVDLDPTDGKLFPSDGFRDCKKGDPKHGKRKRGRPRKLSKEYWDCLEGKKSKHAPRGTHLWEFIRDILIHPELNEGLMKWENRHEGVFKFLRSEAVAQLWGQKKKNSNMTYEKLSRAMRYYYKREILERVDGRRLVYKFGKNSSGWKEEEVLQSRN
The settings on record: protein: recombinant; tags: N-terminal GST; dsDNA, one strand shown. The essentials: as §1

Another test deals with CRX (Homo sapiens, UniProt O43186 1-299). As to conditions: protein: recombinant; tags: N-terminal GST; dsDNA, one strand shown. The essentials: as §1
Chain of CRX (O43186 whole entry): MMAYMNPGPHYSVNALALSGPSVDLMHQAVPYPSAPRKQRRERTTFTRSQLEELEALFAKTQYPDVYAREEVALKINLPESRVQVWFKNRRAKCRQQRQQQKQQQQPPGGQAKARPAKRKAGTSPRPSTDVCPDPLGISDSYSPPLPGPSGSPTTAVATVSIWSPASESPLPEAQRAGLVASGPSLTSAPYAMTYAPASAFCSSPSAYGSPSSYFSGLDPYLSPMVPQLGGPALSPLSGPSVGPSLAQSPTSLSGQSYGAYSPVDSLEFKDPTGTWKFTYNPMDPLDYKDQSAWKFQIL
The target in a further test is ETV1 (Homo sapiens, UniProt P50549 1-477). The settings on record: protein: recombinant; tags: N-terminal GST; dsDNA, one strand shown. The method, boiled down: as §1
Chain of ETV1 (P50549 whole entry): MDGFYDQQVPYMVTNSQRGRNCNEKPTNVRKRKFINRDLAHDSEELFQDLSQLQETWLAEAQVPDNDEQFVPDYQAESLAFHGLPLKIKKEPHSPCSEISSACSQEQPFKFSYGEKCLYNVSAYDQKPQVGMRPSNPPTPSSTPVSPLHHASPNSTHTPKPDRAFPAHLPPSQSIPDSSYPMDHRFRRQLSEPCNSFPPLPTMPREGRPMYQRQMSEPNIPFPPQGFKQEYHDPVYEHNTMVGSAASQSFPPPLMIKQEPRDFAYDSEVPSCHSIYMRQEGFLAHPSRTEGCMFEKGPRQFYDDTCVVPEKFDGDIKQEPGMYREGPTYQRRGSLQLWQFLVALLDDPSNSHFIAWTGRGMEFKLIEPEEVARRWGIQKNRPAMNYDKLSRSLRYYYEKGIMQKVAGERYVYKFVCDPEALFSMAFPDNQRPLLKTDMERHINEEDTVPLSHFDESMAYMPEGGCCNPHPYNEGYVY
The target of the next test is T6, ERF (Homo sapiens, UniProt P50548 1-548).
T6 sequence: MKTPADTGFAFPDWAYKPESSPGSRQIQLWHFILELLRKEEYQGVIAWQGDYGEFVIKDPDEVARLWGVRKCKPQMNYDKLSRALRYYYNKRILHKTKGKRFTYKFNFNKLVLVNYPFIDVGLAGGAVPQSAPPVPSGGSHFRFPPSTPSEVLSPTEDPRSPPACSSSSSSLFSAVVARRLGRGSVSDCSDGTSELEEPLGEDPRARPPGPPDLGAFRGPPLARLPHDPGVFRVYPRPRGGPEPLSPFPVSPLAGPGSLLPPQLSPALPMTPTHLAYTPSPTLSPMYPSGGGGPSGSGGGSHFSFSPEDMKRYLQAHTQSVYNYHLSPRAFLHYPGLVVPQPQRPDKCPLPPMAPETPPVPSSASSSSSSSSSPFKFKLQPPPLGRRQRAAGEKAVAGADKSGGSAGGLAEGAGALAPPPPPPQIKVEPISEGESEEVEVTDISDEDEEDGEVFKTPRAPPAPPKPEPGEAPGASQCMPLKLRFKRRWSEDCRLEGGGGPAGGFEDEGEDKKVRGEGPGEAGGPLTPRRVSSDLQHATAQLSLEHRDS
The settings on record: protein: recombinant; tags: N-terminal GST; dsDNA, one strand shown. The essentials: as §1

Another test concerns the target T7, ETV3L (Homo sapiens, UniProt Q6ZN32 1-361).
T7 sequence: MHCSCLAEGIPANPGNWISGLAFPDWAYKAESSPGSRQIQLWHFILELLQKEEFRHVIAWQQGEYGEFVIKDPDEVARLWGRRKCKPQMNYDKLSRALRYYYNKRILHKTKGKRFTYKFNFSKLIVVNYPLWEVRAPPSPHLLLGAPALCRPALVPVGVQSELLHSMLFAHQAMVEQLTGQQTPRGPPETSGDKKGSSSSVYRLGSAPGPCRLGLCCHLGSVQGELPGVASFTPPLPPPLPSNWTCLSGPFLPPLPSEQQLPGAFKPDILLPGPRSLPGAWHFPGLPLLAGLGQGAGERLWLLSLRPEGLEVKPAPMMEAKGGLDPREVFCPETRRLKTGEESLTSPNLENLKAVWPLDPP
As to conditions: protein: recombinant; tags: N-terminal GST; dsDNA, one strand shown. The essentials:
as §1

In a further test the target is T8, ETS2 (Homo sapiens, UniProt P15036 1-469).
T8 sequence: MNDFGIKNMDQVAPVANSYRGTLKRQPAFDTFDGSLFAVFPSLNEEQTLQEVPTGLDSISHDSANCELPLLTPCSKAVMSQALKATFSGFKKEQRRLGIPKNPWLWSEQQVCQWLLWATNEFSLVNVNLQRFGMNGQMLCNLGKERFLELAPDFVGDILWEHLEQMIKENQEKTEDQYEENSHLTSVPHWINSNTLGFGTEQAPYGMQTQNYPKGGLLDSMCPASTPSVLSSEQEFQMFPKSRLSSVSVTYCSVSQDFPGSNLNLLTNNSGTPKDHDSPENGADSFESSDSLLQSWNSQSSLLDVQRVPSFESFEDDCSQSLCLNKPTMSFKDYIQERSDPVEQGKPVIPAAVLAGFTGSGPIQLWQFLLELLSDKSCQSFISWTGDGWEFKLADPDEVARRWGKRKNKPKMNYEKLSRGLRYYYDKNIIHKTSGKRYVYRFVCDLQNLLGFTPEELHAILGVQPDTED
The settings on record: protein: recombinant; tags: N-terminal GST; dsDNA, one strand shown. The method, boiled down: as §1

The next test addresses T9, SPDEF (Homo sapiens, UniProt O95238 1-335).
T9 sequence: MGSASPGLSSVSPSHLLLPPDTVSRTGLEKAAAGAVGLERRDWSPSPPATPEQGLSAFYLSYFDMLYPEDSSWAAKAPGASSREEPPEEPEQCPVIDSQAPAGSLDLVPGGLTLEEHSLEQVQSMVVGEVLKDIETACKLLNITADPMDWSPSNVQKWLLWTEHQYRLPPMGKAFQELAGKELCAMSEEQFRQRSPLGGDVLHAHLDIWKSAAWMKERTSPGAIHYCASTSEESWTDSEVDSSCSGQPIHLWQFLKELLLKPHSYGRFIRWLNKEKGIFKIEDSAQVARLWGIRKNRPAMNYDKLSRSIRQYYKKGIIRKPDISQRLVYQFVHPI
As to conditions: protein: recombinant; tags: N-terminal GST; dsDNA, one strand shown. The essentials: as §1

A further test addresses T10, ETV7 (Homo sapiens, UniProt Q9Y603 1-341).
T10 sequence: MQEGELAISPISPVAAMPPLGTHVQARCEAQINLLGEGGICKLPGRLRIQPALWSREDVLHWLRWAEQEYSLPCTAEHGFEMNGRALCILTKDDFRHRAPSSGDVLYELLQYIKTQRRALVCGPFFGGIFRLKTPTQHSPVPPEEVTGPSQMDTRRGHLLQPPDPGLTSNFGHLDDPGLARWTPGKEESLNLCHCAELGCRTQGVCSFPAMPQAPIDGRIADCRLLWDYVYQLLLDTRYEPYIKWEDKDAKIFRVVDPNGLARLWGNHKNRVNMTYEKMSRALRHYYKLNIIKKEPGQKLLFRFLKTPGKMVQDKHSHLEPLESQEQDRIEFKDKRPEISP
As to conditions: protein: recombinant; tags: N-terminal GST; dsDNA, one strand shown. The method, boiled down: as §1

A further test addresses T11, ELF5 (Homo sapiens, UniProt Q9UKW6-2 1-255).
T11 sequence: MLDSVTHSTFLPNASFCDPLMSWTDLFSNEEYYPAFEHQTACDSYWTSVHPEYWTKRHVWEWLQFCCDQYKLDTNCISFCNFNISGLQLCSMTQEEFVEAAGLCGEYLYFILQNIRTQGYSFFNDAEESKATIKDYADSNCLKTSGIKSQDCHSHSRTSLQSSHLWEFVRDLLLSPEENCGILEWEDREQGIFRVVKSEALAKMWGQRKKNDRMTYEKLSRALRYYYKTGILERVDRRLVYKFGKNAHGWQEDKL
As to conditions: protein: recombinant; tags: N-terminal GST; dsDNA, one strand shown. The method, boiled down:
as §1

In the next test the target is T12, ETV3 (Homo sapiens, UniProt P41162-2 1-143).
T12 sequence: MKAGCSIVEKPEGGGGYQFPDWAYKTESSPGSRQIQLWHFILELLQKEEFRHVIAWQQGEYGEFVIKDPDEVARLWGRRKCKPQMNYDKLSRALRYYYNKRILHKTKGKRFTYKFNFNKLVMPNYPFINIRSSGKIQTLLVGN
The settings on record: protein: recombinant; tags: N-terminal GST; dsDNA, one strand shown. The method, boiled down:
as §1

The next test concerns the target ETV6 (Homo sapiens, UniProt P41212 1-452). The settings on record: protein: recombinant; tags: N-terminal GST; dsDNA, one strand shown. The method, boiled down:
as §1

Chain of ETV6 (P41212 whole entry): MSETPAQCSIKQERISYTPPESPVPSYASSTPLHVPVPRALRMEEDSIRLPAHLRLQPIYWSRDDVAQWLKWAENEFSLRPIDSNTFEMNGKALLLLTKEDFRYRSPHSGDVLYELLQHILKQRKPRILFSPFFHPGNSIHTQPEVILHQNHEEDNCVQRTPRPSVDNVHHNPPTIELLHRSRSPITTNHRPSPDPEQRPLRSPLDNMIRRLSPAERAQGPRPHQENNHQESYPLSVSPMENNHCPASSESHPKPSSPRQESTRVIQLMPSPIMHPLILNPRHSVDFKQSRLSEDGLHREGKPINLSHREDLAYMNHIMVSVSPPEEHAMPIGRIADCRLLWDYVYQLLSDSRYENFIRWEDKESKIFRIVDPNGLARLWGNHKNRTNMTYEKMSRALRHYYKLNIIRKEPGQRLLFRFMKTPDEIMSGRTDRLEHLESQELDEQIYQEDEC
Chain of ELF4 (Q99607 whole entry): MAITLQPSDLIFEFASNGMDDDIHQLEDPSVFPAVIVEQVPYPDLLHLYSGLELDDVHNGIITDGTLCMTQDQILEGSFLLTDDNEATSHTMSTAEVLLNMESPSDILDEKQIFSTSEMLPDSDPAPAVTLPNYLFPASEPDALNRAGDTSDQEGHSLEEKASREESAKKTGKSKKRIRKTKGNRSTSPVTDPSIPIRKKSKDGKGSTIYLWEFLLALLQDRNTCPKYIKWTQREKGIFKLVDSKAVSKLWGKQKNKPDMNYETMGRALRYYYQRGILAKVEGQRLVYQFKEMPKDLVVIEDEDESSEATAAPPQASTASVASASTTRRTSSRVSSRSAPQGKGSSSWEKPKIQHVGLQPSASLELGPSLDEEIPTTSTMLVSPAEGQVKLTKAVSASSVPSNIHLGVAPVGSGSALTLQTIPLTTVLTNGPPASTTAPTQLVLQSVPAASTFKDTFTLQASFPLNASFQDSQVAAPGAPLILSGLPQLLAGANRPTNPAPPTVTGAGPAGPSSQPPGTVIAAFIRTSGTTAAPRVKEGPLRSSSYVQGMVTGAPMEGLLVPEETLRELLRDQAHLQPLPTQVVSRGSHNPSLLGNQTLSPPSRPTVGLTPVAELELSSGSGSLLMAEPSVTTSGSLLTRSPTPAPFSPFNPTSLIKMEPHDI
Chain of ETV5 (P41161 whole entry): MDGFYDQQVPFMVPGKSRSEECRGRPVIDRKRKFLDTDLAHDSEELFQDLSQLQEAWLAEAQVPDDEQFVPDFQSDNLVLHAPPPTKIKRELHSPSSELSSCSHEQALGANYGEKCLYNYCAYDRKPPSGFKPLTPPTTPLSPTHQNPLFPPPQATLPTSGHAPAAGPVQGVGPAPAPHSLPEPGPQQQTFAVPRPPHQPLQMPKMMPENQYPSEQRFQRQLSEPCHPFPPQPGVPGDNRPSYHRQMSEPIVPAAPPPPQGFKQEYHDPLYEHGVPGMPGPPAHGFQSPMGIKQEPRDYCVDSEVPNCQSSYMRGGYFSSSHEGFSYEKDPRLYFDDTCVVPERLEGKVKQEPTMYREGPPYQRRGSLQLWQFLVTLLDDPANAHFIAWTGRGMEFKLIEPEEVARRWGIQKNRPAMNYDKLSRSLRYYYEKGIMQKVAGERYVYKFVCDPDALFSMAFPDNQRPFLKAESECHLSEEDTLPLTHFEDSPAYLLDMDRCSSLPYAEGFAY
Chain of HSF1 (Q00613 whole entry): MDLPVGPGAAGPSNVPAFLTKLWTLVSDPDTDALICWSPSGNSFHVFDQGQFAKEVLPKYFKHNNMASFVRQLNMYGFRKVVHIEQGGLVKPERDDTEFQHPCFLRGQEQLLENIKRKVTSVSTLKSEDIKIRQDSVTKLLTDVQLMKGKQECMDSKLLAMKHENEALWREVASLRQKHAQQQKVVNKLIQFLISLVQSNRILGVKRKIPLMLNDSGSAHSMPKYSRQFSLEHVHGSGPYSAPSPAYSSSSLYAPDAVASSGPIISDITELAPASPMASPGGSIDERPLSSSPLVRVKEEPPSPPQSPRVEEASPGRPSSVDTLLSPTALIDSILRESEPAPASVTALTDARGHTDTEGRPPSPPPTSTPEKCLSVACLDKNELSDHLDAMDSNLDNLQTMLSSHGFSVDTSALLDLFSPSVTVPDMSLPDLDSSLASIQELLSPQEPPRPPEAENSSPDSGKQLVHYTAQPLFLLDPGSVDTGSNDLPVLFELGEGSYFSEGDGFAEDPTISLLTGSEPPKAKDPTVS

With TTTTCT, the binding signal with FEV was 1.26 fold enrichment (6-mer frequency, TF over GST control); in the test with ETV5 it was 1.28 fold enrichment (6-mer frequency, TF over GST control); with HSF1, 2.46 fold enrichment (6-mer frequency, TF over GST control); with SPIC, 1.15 fold enrichment (6-mer frequency, TF over GST control); with ELF4, 1.46 fold enrichment (6-mer frequency, TF over GST control); with ELK4 it was 1.32 fold enrichment (6-mer frequency, TF over GST control). Moreover, the binding signal was 1.48 fold enrichment (6-mer frequency, TF over GST control) in the test with ETV2; 1.35 fold enrichment (6-mer frequency, TF over GST control) in the test with ELF3; 1.61 fold enrichment (6-mer frequency, TF over GST control) with CRX; 1.21 fold enrichment (6-mer frequency, TF over GST control) with ETV1; 1.36 fold enrichment (6-mer frequency, TF over GST control) with ERF; 1.35 fold enrichment (6-mer frequency, TF over GST control) with ETV3L. Also, the binding signal with ETS2 was 1.32 fold enrichment (6-mer frequency, TF over GST control); in the test with SPDEF, 1.28 fold enrichment (6-mer frequency, TF over GST control); with ETV7, 1.42 fold enrichment (6-mer frequency, TF over GST control); in the test with ELF5, 1.26 fold enrichment (6-mer frequency, TF over GST control); in the test with ETV3, 1.54 fold enrichment (6-mer frequency, TF over GST control); in the test with ETV6, 1.32 fold enrichment (6-mer frequency, TF over GST control).
